Bioassay records from PubChem.
Abeta rescue: A-beta toxicity reversal in yeast; yeast expressing A-beta42, growth rescue, OD600, 48 h; response scale: 0% DMSO, 100% iron-clioquinol control; Potency, µM (titrated, usually from 46.1 µM), most hits filed as activators; 0.063% of 410,000 active; AID 1347071; also: nearly all actives have a fitted effect of over 55% in size
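Yeast A-beta toxicity model in growth medium with pinned compounds, 48 h at 30 C; growth read as absorbance at 600 nm. Normalized to FeCl3/clioquinol equimolar mix (positive) and DMSO (negative).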
aSyn yeast inh: inhibitors of alpha-synuclein toxicity in yeast. Yeast expressing alpha-synuclein, growth rescue, BacTiter-Glo, 24 h. AID 652106. 0.14% of 370,000 active. Potency, µM (top dose mostly 46.1 µM), for the others: at the top dose growth rescue (activation), actives largely listed as activators; also: % of control where 0% means no effect; nearly all actives have a fitted effect of over 65% in size
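Rescue of yeast growth: cells expressing toxic alpha-synuclein, induced in galactose at OD600 0.02, incubated with compound 24 h at 30 C. ATP luminescence quantified growth; inhibitors of toxicity appear as activators.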
Mito fusion act: inhibitors of mitochondrial division or activators of mitochondrial fusion; S. cerevisiae fusion-defective mutant growth rescue, CellTiterGlo 48 h; Potency, µM (highest dose often 46.1 µM), for the others: top-dose growth rescue (activation), hits mostly activators; 0.23% of 320,000 active; AID 485298; also: % of control where 0% means no effect; nearly all actives have a fitted effect of over 45% in size
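Temperature-sensitive fusion-defective S. cerevisiae (e.g. fzo1-1, mgm1-5) were grown with compound in YPEG medium (3% ethanol, 3% glycerol) for 48 hours at 37C. Growth rescue was measured as viability by CellTiterGlo luminescence after 10 minutes at ambient.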
TDP43 rescue: inhibitors of TDP-43 toxicity in yeast. Potency, µM (series often up to 46.1 µM), for the others: at the highest dose growth rescue (activation), usual class: activators. AID 652104. 1.8% of 410,000 active. TDP-43 expressing yeast growth rescue, BacTiter-Glo, 24 h; also: % of control where 0% means no effect; nearly all actives have a fitted effect of over 50% in size
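Readout is BacTiter-Glo luminescence of cell growth, so inhibitors register as activators. TDP-43-expressing yeast at OD600=0.02 in galactose medium, after raffinose pregrowth to mid-log, were incubated with compound for 24 hr at 30 deg C.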
FUS suppressor: rescues growth of FUS-expressing yeast. S. cerevisiae FUS-expressing, growth rescue, OD600, 24 h. Potency, µM (titrated, usually from 76.6 µM), most hits filed as activators. 0.24% of 390,000 active;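 also: plate controls were DMSO vehicle for no effect and reference control for full effect; nearly all actives have a fitted effect of over 55% in size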
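Cultures pregrown in 2.5% raffinose medium are shifted to minimal medium containing 2% galactose to express toxic FUS. Compounds are tested at several concentrations. After 24hr at 30C, growth is quantified at 600 nm absorbance.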
Active calls of the source: *; i = inactive; ? = inconclusive; . = no result shown; ! = not confirmed by another sample; [ ] = another dose, or the depositor's remark. This is a sample that favours compounds with a hit; in the whole collection about 2.2% have one here. Calls follow the shape of the dose curve; as a rule, active = well fitted curve in the direction sought with a large enough effect; inconclusive = small, poorly fitted or top-dose-only effect, or another doubt; inactive = no such curve, though single readings can be large; an effect the other way counts as inactive or inconclusive. Potency is read from the fitted curve at half-maximal effect.

SMILES | Abeta rescue | aSyn yeast inh | Mito fusion act | TDP43 rescue | FUS suppressor
CCOc1ccc2oc(=O)cc(CN3CCN(c4ccc(OC)cc4)CC3)c2c1 | i | . | . | 11% | i
COC(=O)c1sc(NC(=O)COc2c(C)cccc2C)nc1C | i | 10% | 17% | 20µM* | i
COc1cccc(NC(=O)Cn2c(=O)n(-c3cccc(OC)c3)c(=O)c3c4c(sc32)CCCC4)c1 | i | . | . | 21% | i
COc1ccc(C(=O)NNC(=S)NC(=O)c2ccco2)cc1 | i | -20% | -23% | ? | i
CCC(C(=O)Nc1nc(C)c(C)s1)c1ccccc1 (stereo not given) | ? | -2% | -10% | 18µM* | i
CC(C)NC(=S)N(C)C1(c2ccccc2Cl)CCCCC1=O (stereo not given) | i | 16% | 18% | ? | i
Cc1ccc(NC(=S)N2CCC(c3ccc(C)cc3)C2)cc1 (stereo not given) | ? | -12% | -2% | 18µM* | i
CCC(=O)Oc1c(Sc2ccc(C)cc2)c(C)nn1-c1ccccc1 | i | . | . | 30% | i
COc1ccc(-c2noc(C3CC(=O)N(c4ccc(C)c(F)c4)C3)n2)c(OC)c1 (stereo not given) | i | . | . | 13µM* | ?
COC(=O)c1ccc(NC(=S)NC(=O)C2CCC2)cc1 | 8.9µM* | -7% | -14% | ? | i
N#Cc1cc2c(=O)n3ccccc3nc2n(-c2nnc(SCc3ccc(F)cc3)s2)c1=O | i | . | . | 10% | i
CC(C)(C)OC(=O)N1CCC(c2nnc(SCc3ccccc3)o2)CC1 | i | 9% | . | 19% | i
CC(=O)c1cccc(Nc2nc(-c3sc(N)nc3C)cs2)c1 | i | -11% | 1% | 24% | i
COC(=O)N1C(=O)[C@](c2ccc(Cl)cc2)(C(C)C)N1C(=O)OC | i | 6% | -1% | 35µM* | i
Cc1cccc(NC(=O)Nc2nc3ncccn3c2-c2ccccc2)c1 | . | . | . | . | i
C=CCN1C(=O)[C@H](CC(=O)NCc2cccc(C(F)(F)F)c2)[C@@]2(C(=O)OCC)CCCC=C12 | . | . | . | . | i
COc1ccccc1C(=O)NCCSc1c(C)[nH]c2ccccc12 | ? | . | . | 32µM* | i
C=CCCC(=O)N1CCC(C(=O)NC2CCCc3ccccc32)CC1 (stereo not given) | . | . | . | . | i
O=C(CSc1ccc(-c2ccc(F)cc2)nn1)N1CCCc2ccccc21 | i | 4% | 25% | 22µM* | i
NC(Cc1ccc(Cl)cc1)c1csc(NC(=O)NCC2CCCCC2)n1 (stereo not given) | i | -43% | . | ? | 25µM*
COc1ccc(OC)c(NC(=O)N2CCN(S(=O)(=O)c3ccc4c(ccn4C)c3)CC2)c1 | i | ? | . | 19% | ?
O=C(/C=C/c1cccc([N+](=O)[O-])c1)NCCSCc1cccc(Cl)c1 | i | 23% | ? | 22µM* | i
Cc1ccc(Nc2nc(-c3sc(C)nc3C)cs2)cc1 | i | -3% | -5% | 20µM* | i
CCCN1C(=O)/C(=C/c2ccc(N3CCCC3)c(C)c2)NC1=S | i | -16% | -8% | 3.2µM* | i
COc1ccc(S(=O)(=O)Oc2ccc3ccccc3c2)cc1 | i | -1% | 19% | ? | .
C#CCOCCOCCOCCNc1nc(N2CCN(C(=O)CCCCCCCCCCNC(=O)[C@@H](CCSC)n3cc(CCO)nn3)CC2)nc(N2CCN(C(=O)CCCCCCCCCCNC(=O)[C@H](CO)n3cc(CCCCCN)nn3)CC2)n1 | i | -37% | -15% | 9% | ?
Cc1ccc([C@H]2N[C@]3(CCCN(Cc4ccco4)C3=O)[C@H]3C(=O)N(C)C(=O)[C@@H]23)cc1 | i | 1% | . | 16% | i
Cc1ncsc1CCOC(=O)c1cccnc1 | i | 2% | 1% | 3% | i
CCCC(=O)N1CCN(c2nc3c(OC)ccc(Cl)c3s2)CC1 | i | 21% | 30% | 20µM* | i
C=CCNC(=S)NN=C1CCCCCCC1 | 8.9µM* | -8% | -5% | -3% | i
